{"source": "PubChem BioAssay (NCATS)", "key": {"[1]": {"assay": "Viability qHTS for spleen associated tyrosine kinase inhibitor (SYKi) drug resistant MV4-11 cells (AID 1963824); note: nearly all actives have a fitted effect of over 35% in size; note: potency is the fitted concentration of half-maximal effect", "how_it_was_run": "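SYK-inhibitor-resistant MV4-11 AML cells were seeded at 500 per well onto compound and cultured 72 hours (37 °C, 5% CO2). CellTiter-Glo was then added, and after 10 min at room temperature, luminescence gave viability.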"}, "[2]": {"assay": "Quantitative highthroughput screen to assess conditional lethalithy of NOMO1 cells grown in Human Plasma-Like Medium with dialyzed fetal bovine serum (HPLM+ds) (AID 1963878); note: nearly all actives have a fitted effect of over 35% in size", "how_it_was_run": "(§1)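 Each medium arm—HPLM with 10% dialyzed FBS, or RPMI1640 with 5 mM glucose and 10% untreated or dialyzed FBS—was screened against an 11-point, 3-fold compound titration for 48 h at 37 °C, with CellTiter-Glo luminescence as endpoint.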"}, "[3]": {"assay": "Quantitative highthroughput screen to assess conditional lethalithy of P12 Ichikawa cells grown in RPMI1640 with dialyzed fetal bovine serum (RPMI+ds) (AID 1963880)", "conditions": "Potency: P12-Ichikawa viability", "how_it_was_run": "as §1"}, "[4]": {"assay": "Quantitative highthroughput screen to assess conditional lethalithy of SEM cells grown in RPMI1640 with unreated serum (RPMI+s) (AID 1963883)", "how_it_was_run": "as §1"}, "[5]": {"assay": "Quantitative highthroughput screen to assess conditional lethalithy of SEM cells grown in RPMI1640 with dialyzed fetal bovine serum (RPMI+ds) (AID 1963884)", "how_it_was_run": "as §1"}, "[6]": {"assay": "Cellular viability qHTS for adrenocortical cancer (ACC) cell line NCI-H295R (AID 1963990)", "how_it_was_run": "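Luminescent ATP read-out (CellTiter-Glo, 20 min RT) after 48 h drug exposure of NCI-H295R cells; a titration up to 46 uM final. Data normalized to doxorubicin (100% inhibition) and DMSO (0%); 4-parameter fit gives IC50, max response.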"}, "[7]": {"assay": "Quantitative highthroughput screen to assess conditional lethalithy of NOMO1 cells grown in RPMI1640 with dialyzed fetal bovine serum (RPMI+ds) (AID 1963877)", "how_it_was_run": "as §1"}, "[8]": {"assay": "Quantitative highthroughput screen to assess conditional lethalithy of P12 Ichikawa cells grown in Human Plasma-Like Medium with dialyzed fetal bovine serum (HPLM+ds) (AID 1963879)", "conditions": "Potency: viability", "how_it_was_run": "as §1"}, "[9]": {"assay": "Quantitative highthroughput screen to assess conditional lethalithy of P12 Ichikawa cells grown in RPMI1640 with untreated serum (RPMI+s) (AID 1963881)", "conditions": "Potency: viability", "how_it_was_run": "as §1"}, "[10]": {"assay": "Cellular viability qHTS for adrenocortical cancer (ACC) cell line SW-13 (AID 1963989)", "conditions": "SW-13 ACC cells viability, CellTiter-Glo, 48 h; activity (max response): stronger effect = lower value", "how_it_was_run": "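SW-13 cells in ITS-supplemented serum-free DMEM were plated overnight, then exposed for 48 h at 37C to compound titrations (up to 46 uM final). Viability was read by CellTiter-Glo luminescence; four-parameter logistic fits gave IC50 and efficacy.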"}, "[11]": {"assay": "Quantitative highthroughput screen to assess conditional lethalithy of NOMO1 cells grown in RPMI1640 with untreated serum (RPMI+s) (AID 1963876)", "how_it_was_run": "as §1"}}, "note": "Values joined by “and” are separate entries in the source; they are usually repeats but may differ in a detail not shown here. Equal values may be shown once. Records with an inconclusive call do not appear. A call without a number means that no potency is given here. Some compounds were tested as several samples or in several runs, with calls that do not always agree. Active and inactive are the calls of the source. Calls come from the whole dose curve; as a rule, active = well fitted curve in the direction sought with a large enough effect; inconclusive = small, poorly fitted or top-dose-only effect, or another doubt; inactive = no such curve, though single readings can be large; an effect the other way counts as inactive or inconclusive. Throughout, for Potency: potency is the fitted concentration of half-maximal effect. Throughout, for activity (max response): nearly all actives have a fitted effect of over 65% in size.", "data": [{"smiles": "C#CC1(O)CCC2C3CCC4=CC(=O)CCC4(C)C3CCC21C", "note": "(stereo not given)", "values": [{"measurement": "Potency", "setting": "[1]", "value": "11.8 µM (active)"}, {"measurement": "Potency", "setting": "[2]", "value": "inactive"}, {"measurement": "Potency", "setting": "[3]", "value": "inactive"}, {"measurement": "Potency", "setting": "[4]", "value": "inactive"}, {"measurement": "Potency", "setting": "[5]", "value": "inactive"}, {"measurement": "Potency", "setting": "[6]", "value": "inactive"}]}, {"smiles": "Oc1ccc2c(c1)C13CCCC[C@H]1[C@@H](C2)N(CC1CCC1)CC3", "values": [{"measurement": "Potency", "setting": "[1]", "value": "10.3 µM (active)"}]}, {"smiles": "O=c1[nH]c2ccccc2n1CCCN1CCC(n2c(=O)[nH]c3cc(Cl)ccc32)CC1", "values": [{"measurement": "Potency", "setting": "[1]", "value": "18.6 µM (active)"}, {"measurement": "Potency", "setting": "[7]", "value": "inactive"}, {"measurement": "Potency", "setting": "[8]", "value": "inactive"}, {"measurement": "Potency", "setting": "[3]", "value": "inactive"}, {"measurement": "Potency", "setting": "[9]", "value": "inactive"}, {"measurement": "Potency", "setting": "[5]", "value": "inactive"}, {"measurement": "activity (max response)", "setting": "[10]", "value": "-19.5% (inactive)"}, {"measurement": "Potency", "setting": "[6]", "value": "16.4 µM (active) and inactive"}]}, {"smiles": "CC[C@@H]1/C=C/C=C/C[C@H](C)C(O)[C@](C)(O)C(=O)[C@H](C)C(O)[C@H](C)C(=O)[C@H](C)[C@@H](O)[C@H](C)/C=C/C(=O)O[C@H]2[C@@H](C)[C@@H](CC1)O[C@]1(O[C@H](C[C@H](C)O)[C@H](C)CC1=O)[C@@H]2C", "note": "(stereo not given in full)", "values": [{"measurement": "Potency", "setting": "[1]", "value": "0.0123 µM (active)"}]}, {"smiles": "CCC1(c2ccc(N)cc2)CCC(=O)NC1=O", "note": "(stereo not given)", "values": [{"measurement": "Potency", "setting": "[1]", "value": "inactive"}, {"measurement": "Potency", "setting": "[11]", "value": "inactive"}, {"measurement": "Potency", "setting": "[8]", "value": "inactive"}, {"measurement": "Potency", "setting": "[3]", "value": "inactive"}, {"measurement": "Potency", "setting": "[9]", "value": "inactive"}, {"measurement": "Potency", "setting": "[5]", "value": "inactive"}, {"measurement": "activity (max response)", "setting": "[10]", "value": "-1.13% (inactive) and 5.11% (inactive)"}, {"measurement": "Potency", "setting": "[6]", "value": "inactive"}]}, {"smiles": "COc1ccc(CC2C(=O)NC(C)C(=O)N(C)C3Cc4ccc(cc4)Oc4cc(ccc4OC4OC(CO)C(O)C(O)C4O)CC(C(=O)NC(C)C(=O)NC(CCC(=O)O)C(=O)N2C)N(C)C3=O)cc1", "note": "(stereo not given)", "values": [{"measurement": "Potency", "setting": "[1]", "value": "0.618 µM (active)"}]}, {"smiles": "Cn1c(COP(=O)(NCCBr)NCCBr)cnc1[N+](=O)[O-]", "values": [{"measurement": "Potency", "setting": "[1]", "value": "5.9 µM (active)"}, {"measurement": "activity (max response)", "setting": "[10]", "value": "-13.5% (inactive)"}, {"measurement": "Potency", "setting": "[6]", "value": "inactive"}]}, {"smiles": "COc1cc2c(cc1F)C(c1ccccc1Cl)=Nc1c(n[nH]c1C)N2", "values": [{"measurement": "Potency", "setting": "[1]", "value": "1.48 µM (active)"}, {"measurement": "activity (max response)", "setting": "[10]", "value": "-18.7% (inactive)"}, {"measurement": "Potency", "setting": "[6]", "value": "inactive"}]}, {"smiles": "COCCOCCO", "values": [{"measurement": "Potency", "setting": "[1]", "value": "inactive"}, {"measurement": "activity (max response)", "setting": "[10]", "value": "-1.21% (inactive)"}, {"measurement": "Potency", "setting": "[6]", "value": "inactive"}]}, {"smiles": "C[C@H](N)C(=O)c1ccccc1", "values": [{"measurement": "Potency", "setting": "[1]", "value": "inactive"}, {"measurement": "activity (max response)", "setting": "[10]", "value": "-8.86% (inactive)"}, {"measurement": "Potency", "setting": "[6]", "value": "inactive"}]}, {"smiles": "CCC(CC)(CNC(=O)CCCO)c1cccc(OC)c1", "values": [{"measurement": "Potency", "setting": "[1]", "value": "inactive"}, {"measurement": "activity (max response)", "setting": "[10]", "value": "8.71% (inactive)"}, {"measurement": "Potency", "setting": "[6]", "value": "inactive"}]}, {"smiles": "CCC1(c2ccccc2)CCC(=O)NC1=O", "note": "(stereo not given)", "values": [{"measurement": "Potency", "setting": "[1]", "value": "13.3 µM (active)"}, {"measurement": "activity (max response)", "setting": "[10]", "value": "7.87% (inactive)"}, {"measurement": "Potency", "setting": "[6]", "value": "inactive"}]}, {"smiles": "C[CH2][Hg][S]c1ccccc1C(=O)O", "values": [{"measurement": "Potency", "setting": "[1]", "value": "inactive"}, {"measurement": "Potency", "setting": "[10]", "value": "2.59 µM (active)"}]}, {"smiles": "O=[N+]([O-])c1c2ccccc2cc2ccccc12", "values": [{"measurement": "Potency", "setting": "[1]", "value": "24.1 µM (active)"}, {"measurement": "activity (max response)", "setting": "[10]", "value": "8.46% (inactive)"}, {"measurement": "Potency", "setting": "[6]", "value": "inactive"}]}, {"smiles": "C[N+]1(C)[C@@H]2CC[C@H]1CC(OC(=O)C(CO)c1ccccc1)C2", "note": "(stereo not given in full)", "values": [{"measurement": "Potency", "setting": "[1]", "value": "inactive"}, {"measurement": "activity (max response)", "setting": "[10]", "value": "-4.66% (inactive)"}]}, {"smiles": "CC(=O)c1c(O)c(C)c(O)c(Cc2c(O)c3c(c(C(=O)/C=C/c4ccccc4)c2O)OC(C)(C)C=C3)c1O", "values": [{"measurement": "Potency", "setting": "[1]", "value": "25.9 µM (active)"}, {"measurement": "activity (max response)", "setting": "[10]", "value": "-2.92% (inactive)"}, {"measurement": "Potency", "setting": "[6]", "value": "inactive"}]}, {"smiles": "CC(C)NCC(O)c1ccc(N)c(C#N)c1", "note": "(stereo not given)", "values": [{"measurement": "Potency", "setting": "[1]", "value": "inactive"}, {"measurement": "activity (max response)", "setting": "[10]", "value": "6.97% (inactive)"}, {"measurement": "Potency", "setting": "[6]", "value": "inactive"}]}, {"smiles": "COc1ccc(C(CN(C)C)C2(O)CCCCC2)cc1", "note": "(stereo not given)", "values": [{"measurement": "Potency", "setting": "[1]", "value": "inactive"}, {"measurement": "Potency", "setting": "[3]", "value": "inactive"}, {"measurement": "Potency", "setting": "[9]", "value": "inactive"}, {"measurement": "activity (max response)", "setting": "[10]", "value": "0.648% (inactive)"}, {"measurement": "Potency", "setting": "[6]", "value": "inactive"}]}, {"smiles": "COP(=S)(OC)Oc1ccc(S(=O)(=O)N(C)C)cc1", "values": [{"measurement": "Potency", "setting": "[1]", "value": "inactive"}, {"measurement": "activity (max response)", "setting": "[10]", "value": "-2.83% (inactive)"}, {"measurement": "Potency", "setting": "[6]", "value": "inactive"}]}, {"smiles": "C[C@@H](C1CC[C@@]2(O)C3=CC(=O)[C@@H]4C[C@@H](O)[C@@H](O)C[C@]4(C)[C@H]3CC[C@]12C)[C@H](O)CCC(C)(C)O", "note": "(stereo not given in full)", "values": [{"measurement": "Potency", "setting": "[1]", "value": "inactive"}, {"measurement": "activity (max response)", "setting": "[10]", "value": "-1.09% (inactive)"}, {"measurement": "Potency", "setting": "[6]", "value": "inactive"}]}, {"smiles": "C[C@]12CC[C@H]3[C@@H](CC[C@@]45O[C@H]4C(O)=C(C#N)C[C@]35C)[C@H]1CC[C@H]2O", "values": [{"measurement": "Potency", "setting": "[1]", "value": "11.9 µM (active)"}, {"measurement": "Potency", "setting": "[5]", "value": "16.6 µM (active)"}, {"measurement": "activity (max response)", "setting": "[10]", "value": "-2% (inactive)"}]}, {"smiles": "ClC1=C(Cl)C2(Cl)C(CBr)CC1(Cl)C2(Cl)Cl", "note": "(stereo not given)", "values": [{"measurement": "Potency", "setting": "[1]", "value": "inactive"}, {"measurement": "activity (max response)", "setting": "[10]", "value": "-7.86% (inactive)"}, {"measurement": "Potency", "setting": "[6]", "value": "inactive"}]}, {"smiles": "c1ccc(N2CCNCC2)cc1", "values": [{"measurement": "Potency", "setting": "[1]", "value": "inactive"}, {"measurement": "activity (max response)", "setting": "[10]", "value": "12.6% (inactive)"}]}]}
